Results from PubChem BioAssay AID1224852 (National Center for Advancing Translational Sciences (NCATS), 2016).
Results filed as inconclusive are left out. Active and inactive are the calls of the source. Calls follow the shape of the dose curve; as a rule, active = well fitted curve in the direction sought with a large enough effect (not every such curve was filed as active); inconclusive = small, poorly fitted or top-dose-only effect, or effect the other way, or another doubt; inactive = no such curve, though single readings can be large or run the other way.

Test: Cell viability assay for measurement of the protective activity of small molecules against cell death caused by Zika virus infection in human neural progenitor cells (hNPCs)
Settings: hNPC ZIKV-induced death protection, ATP luminescence, 72 h; series mostly up to 46.1 µM
Procedure, shortened: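 Luminescent ATP content after 72 h ZIKV infection (2 FFU/cell) of hNPCs, compounds added 1 h before virus. Protection expressed as percent inhibition of the infection-induced drop in cell viability.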

Row | Compound | outcome
1 | CC1(C)OC2=C(C(=O)c3ccccc3C2=O)[C@H](NCc2ccccc2)[C@H]1O | inactive
2 | Nc1ccc(O)c(C(=O)O)c1 | inactive
3 | CN1CCN(c2cc3c(nn2)Oc2ccccc2N3C)CC1 | inactive
4 | O=c1oc2cc(O)ccc2s1 | inactive
5 | CN(C)c1ccc(C(=C2C=CC(=[N+](C)C)C=C2)c2ccccc2)cc1 | inactive
6 | O=C(O)c1cc([N+](=O)[O-])ccc1NCCCc1ccccc1 | inactive
7 | Cc1c(N)c(=O)n(-c2ccccc2)n1C | inactive
8 | COc1cc2nc(-c3ccc(N4CCN(C)CC4)cc3)nc(NCCN3CCOCC3)c2cc1OC | inactive
9 | CCN1/C(=C/C=C/c2sc3ccccc3[n+]2CC)Sc2ccccc21 | inactive
10 | O=c1c(-c2ccc(O)cc2)coc2cc(O)ccc12 | inactive
11 | Cc1cc(O)c2ccccc2c1O | inactive
12 | COCCn1c2c([n+](Cc3cnccn3)c1C)C(=O)c1ccccc1C2=O | inactive
13 | O=C(/C=C/c1ccccc1)NCCO | inactive
14 | CN(C)c1cc(NC(=O)CNC(C)(C)C)c(O)c2c1C[C@@H]1C[C@H]3[C@H](N(C)C)C(=O)C(C(N)=O)=C(O)[C@@]3(O)C(=O)C1=C2O | inactive
15 | COc1cccc2c1C(=O)c1c(O)c3c(c(O)c1C2=O)C[C@@](O)(C(=O)CO)C[C@@H]3O[C@H]1C[C@H](N)[C@H](O[C@@H]2CCCCO2)[C@H](C)O1 | inactive
16 | Cc1ccc(O)c(-n2nc3ccccc3n2)c1 | inactive
17 | COc1ccc(-c2cc(=O)c3c(O)cc(O)cc3o2)cc1O | inactive
18 | CC(C(=O)O)c1ccc(C(=O)c2ccccc2)s1 (stereo unspecified) | inactive
19 | CC[C@@]1(O)C[C@H](O[C@H]2C[C@H](N(C)C)[C@H](O[C@H]3C[C@H](O)[C@H](O[C@H]4CCC(=O)[C@H](C)O4)[C@H](C)O3)[C@H](C)O2)c2c(cc3c(c2O)C(=O)c2c(O)cccc2C3=O)[C@@H]1C(=O)OC | inactive
20 | O=C1c2ccccc2-[n+]2ccc3c([nH]c4ccccc43)c21 | inactive
21 | Cc1c(NC(=O)c2ccc(C(C)(C)C)cc2)cccc1-c1cn(C)c(=O)c(Nc2ccc(C(=O)N3CCOCC3)cc2)n1 | inactive
22 | C[C@@H]1CCN(C(=O)CC#N)C[C@H]1N(C)c1ncnc2[nH]ccc12 | inactive

Row | Compound | outcome
23 | O=c1c(-c2ccc(O)cc2)coc2cc(OC3O[C@H](CO)[C@H](O)[C@H](O)[C@H]3O)cc(O)c12 (stereo partly specified) | inactive
24 | Nc1nc2ccc([N+](=O)[O-])cc2s1 | inactive
25 | O[C@@H](COc1cccc2ncccc12)CN1CCN(C2c3ccccc3[C@@H]3[C@H](c4ccccc42)C3(F)F)CC1 (stereo partly specified) | inactive
26 | Cc1cc(O)c2c(c1)C(=O)c1cc(O)cc(O)c1C2=O | inactive
27 | COc1cccc(-c2ccc(NC(=O)C3=C(C(=O)O)CCC3)c(F)c2)c1 | inactive
28 | COc1ccnc2c1CCCCC2S(=O)c1nc2ccccc2[nH]1 (stereo unspecified) | inactive
29 | COc1ccc(-c2cc(=S)ss2)cc1 | inactive
30 | OCc1ccc(-c2ccc(-c3ccc(CO)s3)o2)s1 | inactive
31 | Nc1ccc(N=Nc2ccccc2)c(N)n1 | inactive
32 | Cc1oncc1C(=O)Nc1ccc(C(F)(F)F)cc1 | inactive
33 | N#C/C(=C\c1ccc(O)c(O)c1)C(=O)Nc1ccccc1 | inactive
34 | Nc1ccc2c(c1)CN1C(=O)c3ccccc3C1=N2 | inactive
35 | O=C(OCc1ccccc1)c1ccc(O)cc1 | inactive
36 | CCCCCCCC/C=C/C(=O)O | inactive
37 | CN1CC(=O)N/C1=N/C(=O)Nc1cccc(Cl)c1 | inactive
38 | CC(C)OC(=O)CCCC=CC[C@@H]1[C@H](C=C[C@@H](O)COc2cccc(C(F)(F)F)c2)[C@H](O)C[C@@H]1O | inactive
39 | CC(=O)OC(C)OC(=O)C(C)c1ccc(-c2ccccc2)c(F)c1 (stereo unspecified) | inactive
40 | CS(=O)(=O)c1ccc(-c2cn3ccccc3n2)cc1 | inactive
41 | CCCCCNC(=O)N1CCC(CN(Cc2ccc(Cl)cc2)Cc2ccc([N+](=O)[O-])s2)C1 (stereo unspecified) | inactive
42 | CC(C)(C)OC(=O)CN(Cc1ccc(Cl)cc1)Cc1ccc([N+](=O)[O-])s1 | inactive
43 | CC(=O)Oc1ccccc1C(=O)Nc1ncc([N+](=O)[O-])s1 | inactive
44 | O=S(=O)(O)CCSSCCS(=O)(=O)O | inactive

Row | Compound | outcome
45 | CCC(C(=O)O)c1ccc(N2Cc3ccccc3C2=O)cc1 (stereo unspecified) | inactive
46 | CC(C)Oc1ccc2c(=O)c(-c3ccccc3)coc2c1 | inactive
47 | O=C(O)c1ccccc1Nc1cccc(C(F)(F)F)c1 | inactive
48 | Clc1ccccc1-c1nc(-c2ccncc2)no1 | inactive
49 | Nc1ccc(-c2ccc3ccccc3n2)cc1 | inactive
50 | CN(C)c1ccc(/C=C2\C(=O)Nc3ccccc32)cc1 | inactive
51 | O=C(O)Cc1ccc(-c2ccccc2)cc1 | inactive
52 | CCCCCCOc1ccccc1C(N)=O | inactive
53 | O=C(O)[C@@H](c1ccc(OCc2ccc3ccccc3n2)cc1)C1CCCC1 | inactive
54 | O=c1cc(-c2ccccc2)oc2cc(O)c(O)c(O)c12 | inactive
55 | O=S(=O)(O)c1ccc2nc(-c3ccccc3)[nH]c2c1 | inactive
56 | CC=CC[C@@H](C)C(=O)[C@H]1C(=O)N[C@@H](C(C)C)C(=O)N(C)CC(=O)N(C)[C@@H](CC(C)C)C(=O)N[C@@H](C(C)C)C(=O)N(C)[C@@H](CC(C)C)C(=O)N[C@@H](C)C(=O)N[C@H](C)C(=O)N(C)[C@@H](CC(C)C)C(=O)N(C)[C@@H](CC(C)C)C(=O)N(C)[C@@H](C(C)C)C(=O)N1C | inactive
57 | CCN(CC)c1ccc(C(=C2C=CC(=[N+](CC)CC)C=C2)c2cc(S(=O)(=O)O)ccc2S(=O)(=O)[O-])cc1 | inactive
58 | Cc1cccc(/C=C/c2ccccc2)n1 | inactive
59 | CNC1[C@H](O)C(O[C@@H]2C(O)C(O[C@H]3O[C@H]([C@@H](C)NC)CC[C@H]3N)[C@@H](N)C[C@H]2N)OC[C@]1(C)O (stereo partly specified) | inactive
60 | N#CC1(c2ccc(NC(=O)c3cccnc3NCc3ccncc3)cc2)CCCC1 | inactive
61 | O=C1c2ccccc2C(=O)c2c1ccc(O)c2O | inactive
62 | [O-][n+]1ccccc1SSc1cccc[n+]1[O-] | inactive
63 | CCCCCCCCCCCC(=O)[O][Sn]([CH2]CCC)([CH2]CCC)[O]C(=O)CCCCCCCCCCC | inactive
64 | COc1ccc(-c2coc3cc(O)ccc3c2=O)cc1 | inactive
65 | O=C1c2ccccc2C(=O)c2c(NCCc3ccc(O)cc3)ccc(NCCc3ccc(O)cc3)c21 | inactive
66 | CCCC(=O)OC[C@@H](OC(=O)CCC)[C@@H](OC(=O)CCC)[C@H](Cn1c2nc(=O)[nH]c(=O)c-2nc2cc(C)c(C)cc21)OC(=O)CCC | inactive
